TLR9-MyD88 inh = inhibitors of human TLR9-MyD88 binding | Q9NR96+Q99836 | CHO BLA complementation TLR9-MyD88, CCF4 FRET ratio | inhibition, % at 4.98 µM | 340,000 tested, 0.21% active;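 active means inhibition above the mean over all tested compounds plus 3 SD, cut at about 21% in these data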;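 further: 0% = DMSO only wells and 100% = clavulanate BLA inhibitor control wells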
LANA-H2B inh = blocks KSHV LANA binding to histone H2A/H2B | Q9QR71 | cell-free LANA-H2A/H2B peptide, fluorescence polarization | inhibition, % (no concentration beside the values) | 320,000 tested, 0.6% active | AID 2629; in the data active means inhibition mostly above about 10%, no sharp cut-off; inactive means mostly below about 6.7%
TLR4-MyD88 BLA = inhibitors of human TLR4-MyD88 binding; HeLa CL3-4 TLR4/MyD88 BLA complementation, FRET ratio; inhibition, % at 8.4 µM; 200,000 tested, 0.18% active; AID 861; in the data active means inhibition above about 25%;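 further: 0% = vehicle and 100% = reference inhibitor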
Rtt109 HAT inh = inhibitors of Candida albicans Rtt109/Vps75 histone acetyltransferase. Q5AAJ8. purified Rtt109/Vps75, ThioGlo CoA-SH fluorescence, 4 h. inhibition, % at 34.9 µM. 330,000 tested, 0.16% active. AID 540336;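 active means inhibition of at least 50% in every replicate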
m5-HT2A agonist = activates the mouse 5-HT2A serotonin receptor; CHO-K1 mHTR2A beta-arrestin complementation, luminescence; percent of 30 µM serotonin response; activation, % at 7.6 µM; 360,000 tested, 0.66% active; AID 624169;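 active means activation above a run cutoff, the mean activation of all tested compounds plus 3 SD, cut at about 14% in these data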;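 further: 0% = plate median of compound wells and 100% = 30 µM serotonin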
Target sequence (P35363 whole entry, looked up): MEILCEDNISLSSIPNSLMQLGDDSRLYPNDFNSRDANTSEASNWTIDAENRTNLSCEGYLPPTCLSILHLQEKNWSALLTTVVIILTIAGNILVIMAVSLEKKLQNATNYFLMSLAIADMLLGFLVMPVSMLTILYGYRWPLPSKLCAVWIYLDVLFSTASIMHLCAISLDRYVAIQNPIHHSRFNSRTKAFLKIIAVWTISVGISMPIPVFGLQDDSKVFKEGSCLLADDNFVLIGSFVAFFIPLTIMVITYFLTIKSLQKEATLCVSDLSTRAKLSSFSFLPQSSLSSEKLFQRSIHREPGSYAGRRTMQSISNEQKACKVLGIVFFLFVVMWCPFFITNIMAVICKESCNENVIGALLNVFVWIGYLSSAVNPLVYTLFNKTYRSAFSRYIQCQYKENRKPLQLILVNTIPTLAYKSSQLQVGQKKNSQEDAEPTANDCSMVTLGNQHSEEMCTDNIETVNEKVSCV
NOD2-RIPK2 inh = NOD2-RIPK2 protein interaction inhibition; O43353; CHO BLA complementation NOD2-RIPK2, CCF4 ratio; inhibition, % at 4.98 µM; 360,000 tested, 0.38% active; in the data active means inhibition above about 21%;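 further: 0% = vehicle only and 100% = reference blocker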
OPRM1 ag = activates human mu opioid receptor in HTR2A counterscreen | activation, % at 9.3 µM | U2OS OPRM1 beta-arrestin PathHunter, luminescence; DMSO 0%, DAMGO 9.3 µM 100% | shares compounds with m5-HT2A agonist | 2,300 tested, 5.3% active | AID 624380;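 active means mean activation above the mean of DMSO-only wells plus 3 SD, cut at about 0.5% in these data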
HTR2A ag conf = confirmation of mouse HTR2A serotonin receptor agonists | shares compounds with m5-HT2A agonist | CHO-K1 PathHunter beta-arrestin recruitment, luminescence; DMSO 0%, 30 µM serotonin 100% | activation, % at 7.6 µM | 2,300 tested, 19% active | AID 624381;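 active means mean activation across triplicates above the hit threshold derived in the original primary screen, cut at about 15% in these data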
Active calls of the source: *; . = no result given. Most compounds without a hit are left out; they make up all but 1.8% or so of the library.

SMILES	TLR9-MyD88 inh	LANA-H2B inh	TLR4-MyD88 BLA	Rtt109 HAT inh	m5-HT2A agonist	NOD2-RIPK2 inh	OPRM1 ag	HTR2A ag conf
COc1ccc(N(C(=O)c2snc(C(N)=O)c2N)C(C(=O)NC2CCCC2)c2cc(OC)ccc2OC)c(OC)c1 (stereo unspecified)	-9	7	.	-2	4	3	.	.
COc1ccccc1NC(=O)Nc1nc(CC(=O)N2CCN(c3ccccc3F)CC2)cs1	3	-3	.	42	15*	5	0	0
CCCn1c(N)c(C(=O)CSc2nnc(-c3cccs3)n2C2CC2)c(=O)[nH]c1=O	-7	.	.	1	28*	-3	-1	47*
CC(C)OCCCNC(=O)CN1C(=O)COc2ccc(S(=O)(=O)N3CCCCCC3)cc21	-7	.	.	0	-3	-4	.	.
C=CCn1c(O)c(N=O)c2ccccc21	-3	1	.	5	3	5	.	.
COc1cccc(OC)c1OCCOCCn1cnc2ccccc2c1=O	-3	-5	-6	-21	18*	-2	0	-3
COc1ccc2c3n(nc2c1)CCN=C3c1ccc(Cl)cc1	1	0	.	-8	17*	0	0	-5
COc1ccc(C(C)(NC(C)=O)c2nc(-c3cccc4cccnc34)cs2)cc1 (stereo unspecified)	.	.	.	.	2	-4	.	.
O=C1N2CCCc3cccc(c32)C12Nc1ccccc1S2 (stereo unspecified)	3	.	1	13	21*	15	-1	-6
CC(C)(C)c1ccc(CC(=O)N2CCC2(C)C(=O)NS(=O)(=O)c2cccc(OC(F)F)c2)cc1 (stereo unspecified)	.	.	.	.	16*	0	0	4
COc1ccccc1CNCC(O)(c1ccc(Cl)cc1)c1ccc(Cl)cc1	-9	-5	10	-1	22*	-6	0	8
N#Cc1c(-c2cccc(Cl)c2)[nH]c(=S)[nH]c1=O	-1	4	.	-1	1	3	.	.
COc1ccc(-c2csc(C(C)(O)c3ccc(F)c(F)c3)n2)cc1 (stereo unspecified)	.	.	.	.	15*	-11	0	-4
CCOC(=O)C1=C(N)Oc2cc(O)ccc2C1c1ccc(C)cc1 (stereo unspecified)	-11	-3	.	-2	31*	-7	1.1*	-1
O=[N+]([O-])c1cccc(N/N=C/c2cc([N+](=O)[O-])ccc2O)c1	6	-7	15	8	10	-1	.	.
Nn1c(SCC(=O)Nc2ccc(N3CCOCC3)cc2)nnc1-c1ccccc1F	2	1	.	10	3	-4	.	.
CCCCn1nnnc1C(c1cc2ccccc2o1)N1CCN(C(=O)OCC)CC1 (stereo unspecified)	.	.	.	.	17*	15	-1	-5
CCCS(=O)(=O)NC(=O)C1(C)CCN(C(=O)c2cc(F)cc(F)c2)C1 (stereo unspecified)	.	.	.	.	15*	-4	-1	-6
COC(=O)c1cc(C)sc1NC(=O)CSc1ncccn1	-5	-6	.	8	-4	-14	.	.
Cc1cccc(C(=O)OCC(=O)c2c(N)n(CC(C)C)c(=O)n(C)c2=O)c1[N+](=O)[O-]	-7	2	.	-6	17*	-4	0	-1
COc1cc(/C=C/C(=O)c2ccc3c(c2)OCCO3)cc(Br)c1OCC(=O)N(C)C	11	0	.	8	18*	16	-1	-6
COc1ccc(S(=O)(=O)N2CCC(C(=O)NCCCc3ccccc3)CC2)cc1	-8	3	.	6	4	0	.	.
Cc1ccc(C(=O)N=c2sccn2C)cc1C	-4	5	.	1	18*	2	-1	-4
CN1CCC(N(C)C(=O)COc2ccccc2-c2ccccc2)CC1	-8	-6	9	14	18*	-10	-1	4

High-throughput results from PubChem.
